Assay results: PMC8384837, “Expanding the binding specificity for RNA recognition by a PUF domain”

Biological target: PUM1 PUF domain R4-SMV (Homo sapiens, UniProt Q14671 828-1176, N971S;H972M;Q975V)
Assay: yeast three-hybrid, YBZ-1, SC-Leu-His + 0.5 mM 3-AT, 4 days
Conditions: tags: N-Gal4 AD-HA kept; label: inside an RPR1-promoter hybrid RNA with tandem MS2 sites; ssRNA
Procedure, shortened: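 The interaction score is the log change in variant frequency from input to selection. Scores were computed in log2 with a pseudocount of 1 for absent variants, using Illumina sequencing of PCR-amplified repeat regions. The input came from four days on SC-Leu and the selection from four days on SC-Leu-His + 0.5 mM 3-AT. The cells were strain YBZ-1 (LexA–MS2 coat fusion, HIS3 reporter) co-expressing Pumilio-1 PUF domain libraries and matching RNA elements from a centromeric plasmid.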

Chain of PUM1 PUF domain R4-SMV (Q14671 828-1176 N971S/H972M/Q975V): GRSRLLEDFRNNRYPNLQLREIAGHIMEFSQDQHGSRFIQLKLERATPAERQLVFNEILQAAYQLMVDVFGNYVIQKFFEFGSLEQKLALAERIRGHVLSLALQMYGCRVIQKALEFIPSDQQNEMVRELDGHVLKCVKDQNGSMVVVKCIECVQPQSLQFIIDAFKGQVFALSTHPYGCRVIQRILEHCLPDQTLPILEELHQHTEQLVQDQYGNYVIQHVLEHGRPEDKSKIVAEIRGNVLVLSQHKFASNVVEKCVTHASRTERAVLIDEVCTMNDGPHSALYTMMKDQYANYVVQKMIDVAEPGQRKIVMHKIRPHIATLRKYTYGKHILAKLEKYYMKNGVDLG

Row | Sequence | binding signal
1 | GGCUAGAACUAGUGGAUCCCCCGGCGCCCGGCGGCUCGAGCCCGGGUAAGUGUAUAUAGUCUGCAUGCCGCCGGGCGCCAUGCCUGCAGGUCGACUCUAGAAAACAUG | 2.15 log2 enrichment (interaction score)
2 | GGCUAGAACUAGUGGAUCCCCCGGCGCCCGGCGGCUCGAGCCCGGGUAAGUGUAAAUAGUCUGCAUGCCGCCGGGCGCCAUGCCUGCAGGUCGACUCUAGAAAACAUG | 3.8 log2 enrichment (interaction score)
3 | GGCUAGAACUAGUGGAUCCCCCGGCGCCCGGCGGCUCGAGCCCGGGUAAGUGUACAUAGUCUGCAUGCCGCCGGGCGCCAUGCCUGCAGGUCGACUCUAGAAAACAUG | 0.58 log2 enrichment (interaction score)
